According to PubChem BioAssay (NCATS):
Results filed as inconclusive are left out. Activity calls are given as the source filed them.
Potency means the concentration at half of the fitted maximal effect.

Assay: qHTS for identification of novel therapeutic agents for treatment of microphthalmiaassociated transcription factor (MiT) renal cell carcinoma (RCC) (AID 1963991)
Settings: TFE3-RCC UOK109 viability, CellTiter-Glo, 48 h; active = Z-AUC below -0.8 in all three lines
In short: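 Viability of three TFE3-fusion renal carcinoma lines measured by CellTiter-Glo after 48 h treatment with each of 1912 compounds at 11 concentrations. Responses scaled between DMSO (100%) and empty wells (0%) before curve fitting.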
In the case of `Nc1nc(F)nc2c1ncn2[C@@H]1O[C@H](CO)[C@@H](O)[C@@H]1O`, the Potency is reported as 372 nM (active). For `CN(C)c1ccc(C(=C2C=CC(=[N+](C)C)C=C2)c2ccc(N(C)C)cc2)cc1`, the Potency was 1180 nM (active). In the case of `CC(C)C[C@H](NC(=O)[C@H](CCc1ccccc1)NC(=O)CN1CCOCC1)C(=O)N[C@@H](Cc1ccccc1)C(=O)N[C@@H](CC(C)C)C(=O)[C@@]1(C)CO1`, the Potency is reported as 1480 nM (active).

Same assay, conditions: TFE3-RCC UOK109 viability, CellTiter-Glo, 48 h; measured here: UOK109 Z-AUC; stronger effect = lower value
Work on `Nc1nc(F)nc2c1ncn2[C@@H]1O[C@H](CO)[C@@H](O)[C@@H]1O` yielded a z-score of -1.54. `CC(C)OC(=O)OCOP(=O)(CO[C@H](C)Cn1cnc2c(N)ncnc21)OCOC(=O)OC(C)C` showed a z-score of 0.412. For `CCN[C@H]1C[C@H](C)S(=O)(=O)c2sc(S(N)(=O)=O)cc21`, the z-score was 0.833. In the case of `CN(C)c1ccc(C(=C2C=CC(=[N+](C)C)C=C2)c2ccc(N(C)C)cc2)cc1`, the z-score is reported as -1.93. In the case of `COCCCOc1cc(C[C@@H](C[C@H](N)[C@@H](O)C[C@H](C(=O)NCC(C)(C)C(N)=O)C(C)C)C(C)C)ccc1OC`, the z-score is reported as 1.1. In the case of `CN(C)CCc1c[nH]c2ccc(C[C@H]3COC(=O)N3)cc12`, the z-score is reported as 0.402. `NCCCC(O)(P(=O)(O)O)P(=O)(O)O` gave a z-score of 0.263. In the case of `O=C(O)CSCC(=O)NC1CCSC1=O` (stereo unspecified), the z-score is reported as 0.815. For `CCn1cc(C(=O)O)c(=O)c2cc(F)c(N3CCNCC3)cc21`, the z-score was 1.12. Compound `N[C@@H](Cc1ccc(O)c(O)c1)C(=O)O` has a z-score of 0.912. Compound `C[C@@H]1CN(c2c(F)c(N)c3c(=O)c(C(=O)O)cn(C4CC4)c3c2F)C[C@H](C)N1` has a z-score of 1.8. `CC(=O)[C@H]1CC[C@H]2[C@@H]3CC=C4C[C@@H](O)CC[C@]4(C)[C@H]3CC[C@]12C` gave a z-score of 0.424. `CCN1CCCC1CNC(=O)c1cc(S(N)(=O)=O)ccc1OC` (stereo unspecified) showed a z-score of 0.447. Work on `Cn1nnc2c(C(N)=O)ncn2c1=O` yielded a z-score of 0.106. With `COc1ccc2c(c1)c(CC(=O)OCC(=O)O)c(C)n2C(=O)c1ccc(Cl)cc1` the z-score was 1.12. For `CC(=O)CC(c1ccccc1)c1c(O)c2ccccc2oc1=O` (stereo unspecified), the z-score was 0.83. In the case of `CC1=C(C(=O)O)N2C(=O)[C@@H](NC(=O)C(N)c3ccccc3)[C@H]2SC1` (stereo partly specified), the z-score is reported as 1.68. Compound `Cn1c(=O)c2c(ncn2CC(O)CO)n(C)c1=O` (stereo unspecified) has a z-score of 0.0441. In the case of `NNC(=O)c1ccncc1`, the z-score is reported as 1.86. Compound `CO[C@@H]1[C@@H](OC(N)=O)[C@@H](O)[C@H](Oc2ccc3c(O)c(NC(=O)c4ccc(O)c(CC=C(C)C)c4)c(=O)oc3c2C)OC1(C)C` has a z-score of 0.755. `NS(=O)(=O)c1cc2c(cc1Cl)NC(C(Cl)Cl)NS2(=O)=O` (stereo unspecified) showed a z-score of 0.286. In the case of `Cc1nnc(C(=O)NC(C)(C)c2nc(C(=O)NCc3ccc(F)cc3)c(O)c(=O)n2C)o1`, the z-score is reported as 0.782. In the case of `Cc1onc(-c2ccccc2Cl)c1C(=O)N[C@@H]1C(=O)N2[C@@H]1SC(C)(C)[C@@H]2C(=O)O`, the z-score is reported as 1.22. Compound `O=C(O)c1cccnc1` has a z-score of 0.704. Work on `COc1ccccc1OCC(O)COC(N)=O` (stereo unspecified) yielded a z-score of 0.0196. `CC(C)C[C@H](NC(=O)[C@H](CCc1ccccc1)NC(=O)CN1CCOCC1)C(=O)N[C@@H](Cc1ccccc1)C(=O)N[C@@H](CC(C)C)C(=O)[C@@]1(C)CO1` gave a z-score of -1.85. Compound `Clc1ccccc1CN1CCc2sccc2C1` has a z-score of 0.71. Work on `COC(c1ccccc1)(c1ccccc1)[C@H](Oc1nc(C)cc(C)n1)C(=O)O` yielded a z-score of 1.16. In the case of `CC1CC2C3CCC4=CC(=O)C=C[C@]4(C)[C@@]3(F)[C@@H](O)C[C@]2(C)[C@@]1(O)C(=O)CO` (stereo partly specified), the z-score is reported as 0.936. `Cc1c(-c2ccc(O)cc2)n(Cc2ccc(OCCN3CCCCCC3)cc2)c2ccc(O)cc12` showed a z-score of 0.552. Compound `CC(C)C1CCC(C(=O)N[C@H](Cc2ccccc2)C(=O)O)CC1` (stereo partly specified) has a z-score of 0.399. In the case of `O=C(O)CCn1c2c(c3ccccc31)C[C@H](NS(=O)(=O)c1ccc(F)cc1)CC2`, the z-score is reported as 0.68. `CCCCS(=N)(=O)CCC(N)C(=O)O` (stereo unspecified) gave a z-score of 0.217. `CCN(CC)CCn1c(=O)c(Cc2ccc(OC)cc2)nc2ccccc21` gave a z-score of 0.411. `CCCN[C@H]1CCc2nc(N)sc2C1` showed a z-score of 0.498. Compound `O=C(NCC1CN(c2ccc(N3CCOCC3=O)cc2)C(=O)O1)c1ccc(Cl)s1` (stereo unspecified) has a z-score of 0.607. `CC1=NN(c2ccccc2)C(=O)C1` gave a z-score of -4.96. For `CCN(CC)CC#CCOC(=O)C(O)(c1ccccc1)C1CCCCC1` (stereo unspecified), the z-score was 0.714. In the case of `NC(=O)c1ccc2[nH]ccc2c1`, the z-score is reported as 0.214.

Same assay, conditions: TFE3-RCC viability, CellTiter-Glo, 48 h; measured here: UOK124 Z-AUC; stronger effect = lower value
Compound `Nc1nc(F)nc2c1ncn2[C@@H]1O[C@H](CO)[C@@H](O)[C@@H]1O` has a z-score of -1.3. Work on `CC(C)OC(=O)OCOP(=O)(CO[C@H](C)Cn1cnc2c(N)ncnc21)OCOC(=O)OC(C)C` yielded a z-score of 0.776. `CCN[C@H]1C[C@H](C)S(=O)(=O)c2sc(S(N)(=O)=O)cc21` gave a z-score of 0.48. In the case of `CN(C)c1ccc(C(=C2C=CC(=[N+](C)C)C=C2)c2ccc(N(C)C)cc2)cc1`, the z-score is reported as -2.26. `COCCCOc1cc(C[C@@H](C[C@H](N)[C@@H](O)C[C@H](C(=O)NCC(C)(C)C(N)=O)C(C)C)C(C)C)ccc1OC` showed a z-score of 0.318. In the case of `CN(C)CCc1c[nH]c2ccc(C[C@H]3COC(=O)N3)cc12`, the z-score is reported as -0.14. `NCCCC(O)(P(=O)(O)O)P(=O)(O)O` showed a z-score of 0.663. Compound `O=C(O)CSCC(=O)NC1CCSC1=O` (stereo unspecified) has a z-score of 0.223. `CCn1cc(C(=O)O)c(=O)c2cc(F)c(N3CCNCC3)cc21` gave a z-score of 2.59. Compound `N[C@@H](Cc1ccc(O)c(O)c1)C(=O)O` has a z-score of 0.453. For `C[C@@H]1CN(c2c(F)c(N)c3c(=O)c(C(=O)O)cn(C4CC4)c3c2F)C[C@H](C)N1`, the z-score was 2.67. Work on `CC(=O)[C@H]1CC[C@H]2[C@@H]3CC=C4C[C@@H](O)CC[C@]4(C)[C@H]3CC[C@]12C` yielded a z-score of 0.52. Compound `CCN1CCCC1CNC(=O)c1cc(S(N)(=O)=O)ccc1OC` (stereo unspecified) has a z-score of 0.683. `Cn1nnc2c(C(N)=O)ncn2c1=O` gave a z-score of 0.527. With `COc1ccc2c(c1)c(CC(=O)OCC(=O)O)c(C)n2C(=O)c1ccc(Cl)cc1` the z-score was 1.19. Work on `CC(=O)CC(c1ccccc1)c1c(O)c2ccccc2oc1=O` (stereo unspecified) yielded a z-score of 0.655. In the case of `CC1=C(C(=O)O)N2C(=O)[C@@H](NC(=O)C(N)c3ccccc3)[C@H]2SC1` (stereo partly specified), the z-score is reported as 0.228. Compound `Cn1c(=O)c2c(ncn2CC(O)CO)n(C)c1=O` (stereo unspecified) has a z-score of 0.351. In the case of `NNC(=O)c1ccncc1`, the z-score is reported as 0.222. In the case of `CO[C@@H]1[C@@H](OC(N)=O)[C@@H](O)[C@H](Oc2ccc3c(O)c(NC(=O)c4ccc(O)c(CC=C(C)C)c4)c(=O)oc3c2C)OC1(C)C`, the z-score is reported as 0.269. `NS(=O)(=O)c1cc2c(cc1Cl)NC(C(Cl)Cl)NS2(=O)=O` (stereo unspecified) showed a z-score of 0.327. For `Cc1nnc(C(=O)NC(C)(C)c2nc(C(=O)NCc3ccc(F)cc3)c(O)c(=O)n2C)o1`, the z-score was 0.249. Compound `Cc1onc(-c2ccccc2Cl)c1C(=O)N[C@@H]1C(=O)N2[C@@H]1SC(C)(C)[C@@H]2C(=O)O` has a z-score of 0.834. Compound `O=C(O)c1cccnc1` has a z-score of 0.528. `COc1ccccc1OCC(O)COC(N)=O` (stereo unspecified) showed a z-score of 0.974. Work on `CC(C)C[C@H](NC(=O)[C@H](CCc1ccccc1)NC(=O)CN1CCOCC1)C(=O)N[C@@H](Cc1ccccc1)C(=O)N[C@@H](CC(C)C)C(=O)[C@@]1(C)CO1` yielded a z-score of -2.71. Work on `Clc1ccccc1CN1CCc2sccc2C1` yielded a z-score of 0.609. For `COC(c1ccccc1)(c1ccccc1)[C@H](Oc1nc(C)cc(C)n1)C(=O)O`, the z-score was 0.918. In the case of `CC1CC2C3CCC4=CC(=O)C=C[C@]4(C)[C@@]3(F)[C@@H](O)C[C@]2(C)[C@@]1(O)C(=O)CO` (stereo partly specified), the z-score is reported as 0.693. In the case of `Cc1c(-c2ccc(O)cc2)n(Cc2ccc(OCCN3CCCCCC3)cc2)c2ccc(O)cc12`, the z-score is reported as 0.408. `CC(C)C1CCC(C(=O)N[C@H](Cc2ccccc2)C(=O)O)CC1` (stereo partly specified) gave a z-score of 0.0648. `O=C(O)CCn1c2c(c3ccccc31)C[C@H](NS(=O)(=O)c1ccc(F)cc1)CC2` showed a z-score of 0.798. In the case of `CCCCS(=N)(=O)CCC(N)C(=O)O` (stereo unspecified), the z-score is reported as 0.527. `CCN(CC)CCn1c(=O)c(Cc2ccc(OC)cc2)nc2ccccc21` showed a z-score of 0.577. With `CCCN[C@H]1CCc2nc(N)sc2C1` the z-score was 0.618. `O=C(NCC1CN(c2ccc(N3CCOCC3=O)cc2)C(=O)O1)c1ccc(Cl)s1` (stereo unspecified) gave a z-score of 0.69. For `CC1=NN(c2ccccc2)C(=O)C1`, the z-score was 0.556. For `CCN(CC)CC#CCOC(=O)C(O)(c1ccccc1)C1CCCCC1` (stereo unspecified), the z-score was 0.353. In the case of `NC(=O)c1ccc2[nH]ccc2c1`, the z-score is reported as 0.789.
